Screens deposited in PubChem BioAssay by National Center for Advancing Translational Sciences (NCATS).
Compounds with a hit are over-represented: about 10% of the library has one in this group of screens.
3T3 cytotox = kills NIH 3T3 cells. NIH 3T3 viability, CellTiter-Glo ATP luminescence, 48-72 h. 94,000 tested, 4.3% active. AID 1345082. Potency, µM (series often up to 96.7 µM), for the others: at the highest dose activity change, negative = cytotoxicity, most hits filed as inhibitors; also: nearly all actives have a fitted effect of over 55% in size
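NIH 3T3 cells at 400 cells/well received 23 nL of compound by pintool and were incubated 48 or 72 h at 37 °C. Viability was read as ATP-coupled CellTiter-Glo luminescence.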
HEK293 tox = HEK 293 cell cytotoxicity; HEK 293 viability, ATP luminescence (CellTiter-Glo), 48-72 h; Potency, µM (highest dose often 115 µM), for the others: at the highest dose activity change, negative = cytotoxicity, most hits filed as inhibitors; 94,000 tested, 6.6% active; AID 1345083; also: nearly all actives have a fitted effect of over 60% in size
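Luminescence from cellular ATP, measured with CellTiter-Glo, indicates HEK 293 viability. Cells plated at 250 cells/well are treated with compound for 48 or 72 hr at 37 degree Celsius before reagent addition.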
NPR1 antag = blocks ANP-stimulated signaling of human Npr1 receptor. 76,000 tested, 1.6% active. Potency, µM (doses to about 46.3 µM), inactives show top-dose activity change, negative = inhibition, hits mostly inhibitors. HEK293 hNpr1 GloSensor cGMP, ANP-stimulated luminescence. AID 1347048. P16066; calls by dose curve; also: nearly all actives have a fitted effect of over 60% in size
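HEK293 cells stably expressing human Npr1 and cGMP GloSensor pGS-40F, loaded 2 h with 2% GloSensor reagent, given compound 30 min at room temperature. Luminescence read before and 20 min after 0.1 nM hNppA.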
GPT2 inhibitor = blocks human glutamate pyruvate transaminase 2; 100,000 tested, 0.25% active; Recombinant GPT2, coupled pyruvate oxidase/HRP Amplex Red fluorescence; Potency, µM (titrated, usually from 57.7 µM), for inactives: top-dose activity change, negative = inhibition, usual class: inhibitors; also: nearly all actives have a fitted effect of over 60% in size
Target sequence (Q8TD30 whole entry, looked up): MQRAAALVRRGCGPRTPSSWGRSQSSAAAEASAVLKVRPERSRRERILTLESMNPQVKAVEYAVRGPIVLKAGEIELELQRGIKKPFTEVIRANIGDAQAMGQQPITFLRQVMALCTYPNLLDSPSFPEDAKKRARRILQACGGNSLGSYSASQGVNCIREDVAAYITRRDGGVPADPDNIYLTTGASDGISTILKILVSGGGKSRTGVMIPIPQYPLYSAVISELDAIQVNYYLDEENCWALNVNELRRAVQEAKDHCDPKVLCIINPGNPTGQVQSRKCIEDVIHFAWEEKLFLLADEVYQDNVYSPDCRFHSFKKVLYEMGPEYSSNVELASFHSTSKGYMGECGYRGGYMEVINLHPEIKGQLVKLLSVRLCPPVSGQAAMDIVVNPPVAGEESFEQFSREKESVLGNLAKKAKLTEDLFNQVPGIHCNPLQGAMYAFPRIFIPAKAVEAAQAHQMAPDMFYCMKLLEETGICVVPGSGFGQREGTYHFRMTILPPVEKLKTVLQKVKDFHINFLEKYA
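Inhibition is scored from Amplex Red fluorescence generated when pyruvate oxidase and HRP act on pyruvate released by GPT2. Reactions contain 10ng/uL enzyme, 250uM a-KG and 2mM L-alanine and run 30 min at room temperature.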
Luciferase inh = blocks purified firefly luciferase enzyme activity. 76,000 tested, 2.5% active. P08659. Potency, µM (highest dose often 115 µM), actives largely listed as inhibitors. purified P. pyralis luciferase, luminescence, biochemical; also: nearly all actives have a fitted effect of over 65% in size
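Cell-free enzyme assay, 10nM P. pyralis luciferase, luciferin and ATP each at 10uM. Inhibition profiled over a 6-point titration, read as luminescence.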
The depositor's hits bear a star; i = inactive; ? = inconclusive; / = no result given; [ ] = another dose, or the depositor's remark. Unless noted, calls follow the shape of the dose curve; as a rule, active = well fitted curve in the direction sought with a large enough effect; inconclusive = small, poorly fitted or top-dose-only effect, or another doubt; inactive = no such curve, though single readings can be large; an effect the other way counts as inactive or inconclusive. % is scaled to controls: 0 for no effect and ±100 for the full control effect; potency is read from the fitted curve at half-maximal effect.

SMILES	3T3 cytotox	HEK293 tox	NPR1 antag	GPT2 inhibitor	Luciferase inh
CC(C)c1nc2c(c(-c3ccc(O)cc3)n1)CN(Cc1ccc(C(F)(F)F)cc1)CC2	?	39.8µM*	2.3%	-1.8%	i
COc1ccc(CN2CC3(CCN(S(=O)(=O)c4ccccc4Cl)CC3)C2=O)cc1	?	?	-19.6%	i	i
O=C(c1cc2ccccc2[nH]1)N1CCN(c2cc(-c3ccccc3)[nH]n2)CC1	35.5µM*	?	-10.5%	i	?
O=C(Nc1ccc2c(N3CCCC3)ncnc2c1)c1ccccc1Br	?	8.91µM*	-13.8%	3.0%	i
Cc1ccc(-c2nc(C(=O)N3CCN(c4ccc(Cl)cc4)CC3)no2)cc1	-11.0%	-0.5%	?	i	?
CNC(=O)c1cc(C2CC2)nc2c1c(C1CCN(C(=O)C3CCCC3)C1)nn2C (configuration not stated)	-22.2%	-21.7%	/	/	/
COCCNC(=O)c1ccc2c(c1)C1(CCN(C)C1)CN2Cc1csc(C)n1 (configuration not stated)	?	-12.9%[172 µM]	2.4%[70.6 µM]	-28.8%[88.5 µM]	i
COc1cccc(C(=O)N2CC(Oc3ccc(-c4noc(-c5ccccc5)n4)cc3)C2)c1	i	3.1%	1.8%	1.5%	i
COc1ccc2c(c1)CN(Cc1ccccc1)C(=O)CCN2CC(O)Cc1ccccc1 (configuration not stated)	?	79.4µM*	/	/	/
Cc1ccc(CNC[C@H]2Cn3cc(-c4ccccc4)nc3CO2)cc1	?	?	0.3%[70.6 µM]	2.6%[88.5 µM]	i
COc1ccc(-c2cn3c(n2)CO[C@@H](CNC(=O)c2ccccc2OC)C3)cc1	-6.6%[138 µM]	70.8µM*	-30.0%[70.6 µM]	-6.6%[88.5 µM]	?
C=C1CC[C@@H]2[C@](C)(CO)[C@H](O)CC[C@@]2(C)[C@@H]1C/C=C1/C(=O)OC[C@@H]1O	/	/	/	4.5%[27.3 µM]	/
O[C@@H]1C[C@@H](c2nc(-c3ccccn3)no2)N(Cc2cccc(OC(F)(F)F)c2)C1	-21.1%[138 µM]	?	-15.7%[70.6 µM]	-11.2%[88.5 µM]	?
CC(=O)NCCNC[C@@H]1C=C(C)[C@H](Cc2nnc(-c3ccc(C)cc3)o2)C[C@H]1C(C)C	39.8µM*	56.2µM*	-21.3%[70.6 µM]	-16.8%[88.5 µM]	i
COc1ccc(Nc2ccnc(N3CCCC(C(=O)NC4CC4)C3)n2)cc1 (configuration not stated)	?	?	/	i	/
COc1cccc(-c2ccc(CN3CCCC(NC(=O)Nc4ccccc4)C3)cc2)c1 (configuration not stated)	22.4µM*	?	/	-7.4%	/
CC(C)N1C[C@@H]2C[C@H]1C(=O)N(Cc1ccccc1)c1ccccc1O2	50.1µM*	?	-21.8%[70.6 µM]	-13.7%[88.5 µM]	i
Cc1ccc(-c2ccc3c(n2)CN(C)C(=O)CO3)cc1	?	?	?	3.2%[88.5 µM]	89.1µM*
CC(C)[C@H]1CN(Cc2ccc(C(F)(F)F)nc2)C[C@@H]1NC(=O)CO	-28.0%	-3.3%	-4.5%	i	i
CCOC(=O)C1(Cc2cccc(C(F)(F)F)c2)CCN(Cc2cn(CC)nc2C)CC1	?	20µM*	?	0.9%	i
CSc1ccc(-c2cccc(C(=O)NCC(=O)NCc3ccc(C(F)(F)F)cc3)c2)cc1	?	44.7µM*	/	i	/
O=C(NCCCc1ccccc1)C1CCCN(c2nccc(Nc3ccccc3F)n2)C1 (configuration not stated)	31.6µM*	?	/	-1.5%	/
COc1ccccc1CC(=O)N1CCC2(CC1)N=C(c1cccc(Br)c1)NO2	?	?	-17.3%	i	i
COc1ccc(NC(=O)N2CCCN(C)c3ccccc32)c(C)c1	-7.1%	i	7.4%	-4.4%	i
O=C(c1n[nH]c2ccccc12)N1CCc2c(nc3cc(-c4ccccc4Cl)[nH]n3c2=O)C1	4.9%	-3.0%	0.5%	i	i
O=C(/C=C/c1ccc(O)c(O)c1)O[C@H]1[C@H](OC2CCCCC2O)O[C@H](CO)[C@@H](O)[C@@H]1O (some centres not stated)	/	/	/	4.47µM*	/
COCCNC(=O)CCCN1C(=O)COc2ccc(C(=O)COc3ccc(F)c(Cl)c3)cc21	?	?	-2.7%	0.6%	i
O=C(NCCCc1ccccc1)c1n[nH]c2c1CN(C(=O)c1ccc(F)cc1)CC2	28.2µM*	?	3.2%	i	i
